ALDH1A1 block = blocks purified human ALDH1A1 activity | P00352 | Purified ALDH1A1, NADH fluorescence, propionaldehyde substrate | Potency, µM (highest dose often 75.3 µM), without a hit: at the top dose activity, negative = inhibition, most hits filed as inhibitors | 220,000 tested, 7.3% active | AID 1030; active = well fitted inhibition curve with a large enough effect, not every such curve was filed as active; inconclusive = small, poorly fitted or top-dose-only effect, or another doubt; inactive = no such curve, though single readings can be large or run the other way;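 also: potency is read from the fitted curve at half-maximal effect; plate controls were no enzyme wells and a reference inhibitor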
PNC inhibitor = inhibitors of perinucleolar compartment assembly; 140,000 tested, 3.1% active; PC3M PTB-GFP, PNC prevalence imaging, 16 h; stronger effect = lower value; activity change (PNC), negative = inhibition, % at 10 µM; AID 2417;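 active = readout at or below -70, meaning at least 70% loss of cells showing the perinucleolar compartment, a nuclear body marking cancer cells; inconclusive = readout between -30 and a set limit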;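 also: plate controls were DMSO wells for no effect and camptothecin positive control wells for full effect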
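Compounds are pinned in duplicate onto adhered PC3M cells stably expressing GFP-tagged PTB and incubated 16 h at 37 C. Cells are then fixed, nuclei stained with Hoechst, and PNC-positive cells counted.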
12-hLO inh = 12-hLO (ALOX12) enzyme inhibition | AID 1452 | 150,000 tested, 0.12% active | P18054 | Potency, µM (doses to about 57.1 µM), for the others: top-dose activity change, negative = inhibition, hits mostly inhibitors | purified 12-hLO, xylenol orange hydroperoxide absorbance; also: potency is read from the fitted curve at half-maximal effect; nearly all actives have a fitted effect of over 55% in size
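Purified human 12hLO (150 nM), preincubated 15 min with compound, then 40 uM arachidonic acid for 30 min, room temperature, Hepes pH 7.0 with 0.01% Triton X-100. Hydroperoxide detected by ferrous iron/xylenol orange; 573/405 nm absorbance ratio gives reaction progress.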
HPGD block = blocks human HPGD enzyme activity; Potency, µM, for the others: at the highest dose activity change, negative = inhibition, actives largely listed as inhibitors; AID 894; purified HPGD, NADH fluorescence kinetic, PGE2 substrate; P15428; 150,000 tested, 4.3% active; active = well fitted inhibition curve with a large enough effect, not every such curve was filed as active; inconclusive = small, poorly fitted or top-dose-only effect, or another doubt; inactive = no such curve, though single readings can be large or run the other way; also: potency is read from the fitted curve at half-maximal effect
Target sequence (P15428 whole entry, looked up): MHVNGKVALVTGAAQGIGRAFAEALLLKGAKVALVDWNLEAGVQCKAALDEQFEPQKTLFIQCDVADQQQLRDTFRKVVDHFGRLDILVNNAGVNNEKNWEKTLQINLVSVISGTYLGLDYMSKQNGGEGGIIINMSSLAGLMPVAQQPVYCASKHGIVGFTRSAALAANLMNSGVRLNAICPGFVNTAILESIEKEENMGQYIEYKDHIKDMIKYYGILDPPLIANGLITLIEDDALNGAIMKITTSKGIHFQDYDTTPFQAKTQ
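NADH formation kinetics: reaction with 30 uM PGE2 and 1 mM NAD+ (final), 20 nM enzyme, Tris-HCl pH 8 with Tween 20, after 15 min compound preincubation at room temperature. Fluorescence change, last versus first of five reads.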
IMPase Li inh = cell-permeable IMPase inhibitors with lithium potentiation; CHO-M1 cells, IP1 TR-FRET (IP-One), carbachol + lithium; Potency, µM (top dose mostly 59.4 µM), for the others: top-dose activity, negative = IMPase inhibition, most hits filed as inhibitors; 210,000 tested, 0.35% active;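 also: IP1 builds up when IMPase is blocked and the TR-FRET signal falls; potency is read from the fitted curve at half-maximal effect; plate controls were basal vehicle for no effect and high inhibitor control for full effect; nearly all actives have a fitted effect of over 50% in size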
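Concentration–response in CHO-M1 cells, lithium-potentiated; 30 min at 37C. IP1 detected by competitive TR-FRET after 10 min lysis at RT. Hill-fitted AC50.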
IMPase cell inh = membrane-permeable compound that blocks inositol monophosphatase | P97697 | CHO-M1 cells, IP1 accumulation, HTRF TR-FRET ratio | inhibition (IP1 accumulation), % at 46.1 µM | 120,000 tested, under 10 active | AID 901; active = well fitted curve in the direction sought with a large enough effect in the signal ratio, not every such curve was filed as active; inconclusive = small, poorly fitted or top-dose-only effect, or a change in a side signal; inactive = no such curve, though single readings can be large or run the other way; the % refers to the signal ratio;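 also: cells stimulated with carbachol in lithium chloride buffer; plate controls were DMSO basal wells for no effect and reference inhibitor wells for full effect; higher means more IMPase inhibition seen as more IP1 and lower FRET ratio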
Target sequence (P97697 whole entry, looked up): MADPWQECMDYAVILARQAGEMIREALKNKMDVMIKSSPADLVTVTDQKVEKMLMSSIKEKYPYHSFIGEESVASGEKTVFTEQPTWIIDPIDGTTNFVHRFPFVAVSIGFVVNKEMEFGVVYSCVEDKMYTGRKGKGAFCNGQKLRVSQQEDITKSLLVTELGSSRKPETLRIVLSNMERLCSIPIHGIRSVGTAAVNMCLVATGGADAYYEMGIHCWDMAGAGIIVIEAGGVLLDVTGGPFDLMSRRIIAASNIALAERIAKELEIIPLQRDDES
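CHO-M1 cells (CHO stably expressing M1 receptor), compound up to 46 uM final, stimulated with carbachol (50 uM as added) in buffer with 50mM LiCl, pH 7.4, 30 min at 37C. Cytosolic IP1 read by TR-FRET; AC50 from Hill fits.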
* = called active by the depositor; ? = inconclusive; · = no result given; [ ] = dose if it differs, or a comment. In the library only some 11% were active in any assay of this set; here they are far more common. Unless noted, calls follow the shape of the dose curve; as a rule, active = well fitted curve in the direction sought with a large enough effect; inconclusive = small, poorly fitted or top-dose-only effect, or another doubt; inactive = no such curve, though single readings can be large; an effect the other way counts as inactive or inconclusive. Unless noted, % is scaled to controls: 0 for no effect and ±100 for the full control effect.

SMILES | ALDH1A1 block | PNC inhibitor | 12-hLO inh | HPGD block | IMPase Li inh | IMPase cell inh
CC(C)OC(=O)CSc1n[nH]c(-c2cccnc2)n1 | -9% | -7 | 4% | 16µM* | -10%[38.3 µM] | -2
COc1ccccc1CNc1cc(-c2ccccc2Cl)ncn1 | -7% | · | · | · | 15% | ·
O=C1C(Cl)=C(Nc2ccccc2)C(=O)c2ccccc21 | 8% | -25 | -1% | -3% | 36% | ·
CCOc1ccccc1C(=O)N(Cc1ccco1)C1CCS(=O)(=O)C1 (centres undefined) | 19% | -15 | -1% | 1% | -7%[38.3 µM] | 2
CCCOc1ccc(/C=C/C(=O)Nc2sc(C)c(C)c2C(=O)OCC)cc1OC | · | · | · | · | · | -2
COc1ccc2c(c1)O[C@@H](c1cccc(C(F)(F)F)c1)[C@H](OC(=O)NS(=O)(=O)c1ccc(F)cc1)C2=O | -2% | · | · | -15% | 10% | ·
CCOC(=O)c1c(C)oc2c1c(C(c1cccnc1)N1CCN(C)CC1)c(O)c1ccccc12 (centres undefined) | 13µM* | -13 | -28% | -28% | 6%[38.3 µM] | 5
Cc1cccc(-n2ncc3c(NCCN4CCOCC4)ncnc32)c1 | 5% | -21 | 2% | -10% | 10µM* | ?
C[C@H](O)C(=O)Nc1c(I)c(C(=O)NC(CO)CO)c(I)c(C(=O)NC(CO)CO)c1I | 2%[20.9 µM] | · | 0%[25.6 µM] | -9% | 0% | 1[20.6 µM]
COc1ccc2c(c1)C(=O)[C@H](OC(=O)NS(=O)(=O)c1ccc(F)cc1)[C@@H](c1ccc(OC)c(Br)c1)O2 | 9% | · | · | -13% | 19% | ·
CC(=O)c1ccc(NC(=S)Nc2ccc(N3CCOCC3)cc2)cc1 | 22µM* | · | · | · | 0% | ·
COC(=O)c1ccc(SCC(=O)NC2CCCC2)c([N+](=O)[O-])c1 | 1% | 52 | -1% | 35µM* | 2% | ·
CCc1ccc(NC(=S)Nc2ccc(S(=O)(=O)Nc3ncccn3)cc2)cc1 | ? | · | · | · | 0% | ·
CN(c1cccc(NS(=O)(=O)c2cccs2)c1)S(C)(=O)=O | 20µM* | 14 | 2% | -8% | 8%[38.3 µM] | -3
CC1(OC(=O)c2ccco2)C(=O)C2=COC(C3CC3)=CC2=C(Br)C1=O (centres undefined) | -10% | · | 1% | -7% | 6% | ·
CC1(C)CC(=O)C(CC(=O)Nc2ccc(S(N)(=O)=O)cc2)=C(O)C1 | ? | -90* | 4% | -13% | 3% | 0
COCCNc1cc(-c2ccccc2C)ncn1 | ? | · | · | · | -1% | ·
O=C(NNc1ccc([N+](=O)[O-])cc1)C1CC1c1ccccc1 (centres undefined) | 10µM* | 23 | -4% | 25µM* | -2% | ·
CC(C)CCNC(=O)C(c1ccco1)N(Cc1ccccc1)C(=O)c1snc(C(N)=O)c1N (centres undefined) | ? | -123* | -10% | -9% | 16%[38.3 µM] | 6
COC(=O)C1=C(C)Nc2nnnn2C1c1cc(OC)ccc1OC (centres undefined) | 2% | ? | 1% | · | · | 6
CCC(=O)N1CCc2cc(S(=O)(=O)N3CCN(c4ccccc4F)CC3)ccc21 | · | · | · | · | · | 1
CC(C)COc1ccc(C(=O)Nc2cccc(-c3nc4ccccc4[nH]3)c2)cc1 | · | · | · | · | · | 2
CC[C@H]1C2=C3C(CC[C@H]4C(OCc5ccc(F)cc5C(F)(F)F)OC[C@](C)([C@@H]34)N(C(=O)OC(C)(C)C)C2)C(COC)C1COC (some centres undefined) | 0% | · | 0% | -6% | -6% | ·
CCC(Sc1nc2cc3c(cc2c(=O)n1Cc1ccco1)OCO3)C(=O)Nc1ccccc1OC (centres undefined) | 1.1µM* | 22 | 2% | -16% | -19%[38.3 µM] | 8
CC(O)CNCCNCc1c(OCc2ccccc2)ccc2ccccc12 (centres undefined) | 28µM* | -9 | -3% | -9% | 51%[38.3 µM] | 0
SMILES | ALDH1A1 block | PNC inhibitor | 12-hLO inh | HPGD block | IMPase Li inh | IMPase cell inh
CC(C)(C)C(=O)Nc1nc(=S)ss1 | 5.6µM* | 29 | -2% | 32µM* | 21%[38.3 µM] | 2
COc1ccccc1NS(=O)(=O)c1cc(NC(=O)c2ccc(Cl)nc2)ccc1Cl | 25µM* | -7 | 1% | -25% | 14% | ·
Cc1scc(C(=O)NCc2ccco2)c1-c1ccccc1 | ? | ? | -22% | 32µM* | 16%[38.3 µM] | -1
C=CCNC(=S)NNC(=O)c1ccc(OC(C)C)cc1 | ? | -91* | 2% | -16% | -6%[38.3 µM] | 7
CC(C)c1onc(C(=O)N2CCCCCC2)c1[N+](=O)[O-] | 25µM* | · | · | · | -5% | ·
Nc1ccc(Nc2nc(-c3cc4ccccc4oc3=O)cs2)cc1 | ? | · | · | · | 11% | ·
Cc1ccc([N+](=O)[O-])cc1NC(=S)NC(=O)c1cccnc1 | -6% | · | · | · | 9% | ·
CN(C)CCN(C(=O)c1cccc(Cl)c1)c1nc2c(Cl)cccc2s1 | -1% | -1 | 3% | -13% | 12% | 3
Cn1c(CCNC(=O)c2ccco2)nc2cc(NS(=O)(=O)c3ccccc3)ccc21 | 20µM* | -20 | 0% | -15% | 27%[38.3 µM] | 5
Cc1nn(Cc2ccccc2)c(Cl)c1C(=O)OCc1nnc(-c2ccc(Cl)cc2)o1 | 2% | -7 | -20% | -19% | 22%[38.3 µM] | 2
Oc1c(N=NC(=S)Nc2ccccc2F)c2ccccc2n1Cc1cccc(Cl)c1 | 0.4µM* | · | · | · | 6% | ·
COc1ccc(C2=NN(CN3C(=O)C(=O)c4ccccc43)C(c3ccc(Br)cc3)C2)cc1 (centres undefined) | 0.28µM* | -10 | -23% | -6% | 37%[38.3 µM] | -5
COc1ccc(N2CCN(C(=O)c3oc4ccccc4c3C)CC2)cc1 | -17% | · | · | · | 13% | ·
CCCC/C=C/C(NC(=O)c1ccco1)c1ccccc1 (centres undefined) | 3.5µM* | · | -2% | -30% | 3% | ·
COc1ccc(S(=O)(=O)N(CCCN2CCOCC2)Cc2cccc3ccccc23)cc1 | 6.3µM* | ? | 3% | -22% | 35%[38.3 µM] | 0
CCOc1cc(C2CC(=O)NC(SCC)=C2C#N)ccc1O (centres undefined) | -7% | 32 | -6% | -2% | -4%[38.3 µM] | -1
S=C(NCCc1ccccc1)N1CCN(Cc2ccccc2)CC1 | 7.9µM* | 29 | -7% | 2% | 0% | ·
CCCN1CCN(C(=O)CCCn2c(C)c3cnn(-c4ccccc4)c(=O)c3c2C)CC1 | 28µM* | 7 | -6% | -7% | 13%[38.3 µM] | 13

Screening data from PubChem.
